# Source: PubChem BioAssay (Tox21)
# Results filed as inconclusive are left out. Unmarked numbers belong to inactive results. Calls follow the shape of the full dose curve.
# Test: qHTS assay for small molecule disruptors of the mitochondrial membrane potential - cell viability (AID 720634);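 also: human HepG2 liver cancer cells; nearly all actives have a fitted effect of over 20% in size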
# Conditions: HepG2 viability, ATP luminescence (CellTiter-Glo), 1 h; series mostly up to 83.2 µM; activity change, negative = cytotoxicity: at the top concentration
# Method in brief: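 HepG2 cells seeded overnight at 37 C, then exposed to compound or DMSO for 1 hr at 37 C, 5% CO2. m-MPI dye added, then CellTiter-Glo for 30 min at room temperature; viability read as ATP luminescence.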
# % is scaled to controls: 0 for no effect and ±100 for the full control effect.
row,Compound,"activity change, negative = cytotoxicity"
1,NCC(=O)CCC(=O)O,-7.92%
2,CCOC(=O)Cc1cccc2ccccc12,-10.6%
3,CC(=O)c1ccc2c(c1)N(CCCN(C)C)c1ccccc1S2,-5.01% [at 39.1 µM]
4,CN1CCN(C(c2ccccc2)c2ccccc2)CC1,13.6% [at 39.1 µM]
5,Clc1ccc(Cn2c(CN3CCCC3)nc3ccccc32)cc1,-20% [at 39.1 µM]
6,CCCCCCCCO[C@@H]1O[C@H](CO)[C@@H](O)[C@H](O)[C@H]1O,10.7%
7,c1ccc(CNCCNCc2ccccc2)cc1,9.78%
8,COC(C)OC,3.43%
9,CC(COCCO)OCCO (configuration not stated),-0.859%
10,COS(=O)(=O)C(F)(F)F,4.21% [at 95.3 µM]
11,CCNc1cc(O)ccc1C,-11.9%
12,Nc1cccc([N+](=O)[O-])c1,6.32%
13,CC/C=C\CCOC(=O)CC,-1.61%
14,CCN(CC)c1ccc2c(-c3ccccc3C(=O)O)c3ccc(=[N+](CC)CC)cc-3oc2c1,-25.2%
15,CN(C)C(=O)NC1(c2ccccc2)CCN(CC[C@@]2(c3ccc(F)c(F)c3)CN(C(=O)c3ccccc3)CCO2)CC1,-2.78%
16,CC(=O)NO,-0.636%
17,CC1=CCCC(C)(C)C12CCC(C)O2 (configuration not stated),8.16%
18,Nc1ccccc1S(=O)(=O)c1ccccc1,-11.9%
19,C#CCN(C)CCCOc1ccc(Cl)cc1Cl,-5.46%
20,CC(=O)c1ccc2c(c1)N(CCCN1CCC(CCO)CC1)c1ccccc1S2,15.7% [at 39.1 µM]
21,COC(=O)c1ccc(I)cc1S(=O)(=O)NC(=O)Nc1nc(C)nc(OC)n1,5.37%
22,C=C1[C@H]2CC[C@@H]3[C@H]2C(C)(C)CCC[C@]13C,6.46%
